This note sets out measurements from PMC7819943, “Rice protein-binding microarrays: a tool to detect cis-acting elements near promoter regions in rice”.

In all, about 68,000 sequences were measured (“fluorescence intensity (a.u.)”: median about 9,100, highest 2% from about 16,000 on). This is one part of a sample in which the highest values are shown more often than they occur.

OsWRKY34, sequence (Q0JBA9 entry or part of it): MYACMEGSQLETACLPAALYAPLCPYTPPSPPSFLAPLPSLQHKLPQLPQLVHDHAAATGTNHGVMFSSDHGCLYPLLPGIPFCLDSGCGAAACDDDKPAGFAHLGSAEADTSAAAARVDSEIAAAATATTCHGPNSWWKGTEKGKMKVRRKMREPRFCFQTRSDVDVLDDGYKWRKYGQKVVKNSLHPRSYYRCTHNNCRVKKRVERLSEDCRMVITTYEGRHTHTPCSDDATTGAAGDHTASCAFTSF

The test addresses OsWRKY34 (Oryza sativa, UniProt Q0JBA9 1-250). Nature of the test: protein-binding microarray (RPBM); PBS, 2% BSA, 51.3 ng/ul salmon testes DNA, 50 uM zinc acetate, 200 nM TF, 25 C, 1 h; high values mean tight binding. Particulars: protein: recombinant; tags: N-terminal polyhistidine and DsRed monomer fusion (pET32a); label: CyDye5-dUTP incorporated in the synthesized complementary strand; 3' TTTTT single-stranded linker to array surface; dsDNA, one strand shown. In outline: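 The binding signal for each feature is its fluorescence intensity in arbitrary units. An Axon 4000B scanner was used to read a custom Agilent array that had been made double-stranded with Cy5-dUTP primer extension, blocked with 2% BSA, incubated at 25 °C for 1 h with 200 nM protein in PBS, 2% BSA, salmon testes DNA and 50 µM zinc acetate, and washed. The protein was an N-terminal polyhistidine–DsRed transcription factor fusion from E. coli BL21-CodonPlus, purified on Ni–NTA.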
On to “GTTTGACTATTTTATGCCTTGTAGCTTGAGCTACAGTTCACGGAGTCACCTAGTGCAG”, for which the binding signal was 10100 fluorescence intensity (a.u.).
The same measure for “CTCCGTCACTCAGATTTAATACATGACTCTCTATTATTCCCGGAGTCACCTAGTGCAG”: 9060 fluorescence intensity (a.u.); for “TTGACCACCAAGCTCCTGCTTCTTGCAATCTTGATCGATACGGAGTCACCTAGTGCAG”: 9170 fluorescence intensity (a.u.); for “ACGCCGTTGACTTTTTAAGCAACATTTGACCATTCGTTTTCGGAGTCACCTAGTGCAG”: 30000 fluorescence intensity (a.u.).
Next, “ATCTATCACCATCTCTCCTTGATCTTGTGCACCTTACAAACGGAGTCACCTAGTGCAG”: 16800 fluorescence intensity (a.u.); “TCAAAATATTTGACACCGTTGACTTTTTAGGACGTGTTTACGGAGTCACCTAGTGCAG”: 24900 fluorescence intensity (a.u.); “ATACTACCTCCGTTTTTTAATAGATGACGTCGTTGACTTTCGGAGTCACCTAGTGCAG”: 14600 fluorescence intensity (a.u.).
Regarding “GTGGGCATGATTTTCTTCTGTTTTCTCGTTTTAATTTTTTCGGAGTCACCTAGTGCAG”, the binding signal was 20100 fluorescence intensity (a.u.).
“CGATCAACGTTTGACTATTTGTTTTATTCAAAATTTTTGTCGGAGTCACCTAGTGCAG”: the binding signal is 9460 fluorescence intensity (a.u.).
For the sequence “GGGCGAGGAGCAGCGGCGGGCGGGCGGATGAGGGGCGGCGCGGAGTCACCTAGTGCAG”, the binding signal was 11400 fluorescence intensity (a.u.).
Turning to “AAGTTACTTTTATTTTTTTCTAGTCAAACTACTTAGACTTCGGAGTCACCTAGTGCAG”, the binding signal was 8740 fluorescence intensity (a.u.).
The same measure for “TTGACTTTTTAGCACATGTTTGACCGTTCGTCTTATTCAACGGAGTCACCTAGTGCAG”: 8480 fluorescence intensity (a.u.); for “ATAAGACGAACGGTCAAATATGTGCTAAAAAGTCAACGGTCGGAGTCACCTAGTGCAG”: 16400 fluorescence intensity (a.u.).
Next, “TGTCCGCCACGCTCTCGCCATCTGCCTGTACCACTAATCTCGGAGTCACCTAGTGCAG”: 22500 fluorescence intensity (a.u.).
For the sequence “TGGCTTGGTCCGCTAGTTCCTAACATCATGACAGTATTTTCGGAGTCACCTAGTGCAG”, the binding signal is 8280 fluorescence intensity (a.u.).
On to “TCCTCTTCTGTTTTTCTGTTTTTTTTCGTTTCTCTTCCCTCGGAGTCACCTAGTGCAG”, for which the binding signal is 13300 fluorescence intensity (a.u.).
In the case of “TCGTTCCTTCCTGTTGTTTCCTTTTCTTTTCCTTTATTTTCGGAGTCACCTAGTGCAG”, the binding signal is 8070 fluorescence intensity (a.u.).
Next, “CATCCGTTTCAAAATGTTTGACACCGTTGACTTTTTAGCACGGAGTCACCTAGTGCAG”: 26200 fluorescence intensity (a.u.).
As for “TGGTGGGTGCATTGTTGTTCACATTCCGGATCCCTGCATCCGGAGTCACCTAGTGCAG”, the binding signal was 9220 fluorescence intensity (a.u.).
Next, “TTCCAGTTAGCAACGCATTGAGCCATTTTTACATATTCTGCGGAGTCACCTAGTGCAG”: 57100 fluorescence intensity (a.u.); “CTCTGTGTTGTTTTTGGCATGTGTTTGATATTTGGAGTTCCGGAGTCACCTAGTGCAG”: 16600 fluorescence intensity (a.u.); “AGTTTCGAAATATTTGACGCCGTTGACTTTTTATCAAATGCGGAGTCACCTAGTGCAG”: 28300 fluorescence intensity (a.u.).
“TTCTGTTTGGGTTTTGATTTGTTTCGGTTTGGCTGTTCTTCGGAGTCACCTAGTGCAG”: the binding signal is 10600 fluorescence intensity (a.u.).
Consider “TGTTAAAACACCCTTTTTCACTTTTCTAGCCGTTCACTTTCGGAGTCACCTAGTGCAG”, for which the binding signal was 9280 fluorescence intensity (a.u.).
For “GGAGGGTGCGACAGCCCAATGTATCACTTGCGTTTGTATCCGGAGTCACCTAGTGCAG”, the binding signal is 8230 fluorescence intensity (a.u.).
Next, “GCTTCCTCGGCCTCGGGCCGCGTCTCCATGGTCGACTTGACGGAGTCACCTAGTGCAG”: 11200 fluorescence intensity (a.u.); “GGGACCCGATTTGGGCGGTATATACCTTACTTCACGTGCACGGAGTCACCTAGTGCAG”: 8920 fluorescence intensity (a.u.).
As for “CCCGTGTCTTGTGTGTTTCCATTCTCGCGAACCTTCCACACGGAGTCACCTAGTGCAG”, the binding signal was 9910 ± 264 fluorescence intensity (a.u.).
The same measure for “CAGCCACCTCCTCCTCTTCTTCCCCAACTTTCTGCTTGATCGGAGTCACCTAGTGCAG”: 9300 fluorescence intensity (a.u.); for “GGGGAGGCGGGGTGGCGGGAGGGAAGGCGGCGGCGGCGCCCGGAGTCACCTAGTGCAG”: 12700 fluorescence intensity (a.u.); for “GCTTCTCCATCTCGCATCTGCTGCCTCCTAATTTGCTTCGCGGAGTCACCTAGTGCAG”: 10000 fluorescence intensity (a.u.).
Next, “CTCTCATGTATATACATTAATTATGTTTTTGTCCCCATTTCGGAGTCACCTAGTGCAG”: 9950 fluorescence intensity (a.u.); “ACTGCCTTACCTGTTCATCTTCCAAACTGATTTGGTTTGTCGGAGTCACCTAGTGCAG”: 9370 fluorescence intensity (a.u.); “TTGTTCTTTTTGGTCTGGTTTTTTTGTGGTTTCTTGATTGCGGAGTCACCTAGTGCAG”: 9010 fluorescence intensity (a.u.).
Consider “GTTGGTTTTTACATTTGTTTGCTCGAGTCATATATGTCGTCGGAGTCACCTAGTGCAG”, for which the binding signal was 9010 fluorescence intensity (a.u.).
On to “CCCCTCGAGTCTGATCCTCCCACTACCAACGTCCACCGGCCGGAGTCACCTAGTGCAG”, for which the binding signal is 9210 fluorescence intensity (a.u.).
For the sequence “GTACTCCCTCCGTTTCGAAATATTTAACACCGTTGACTTTCGGAGTCACCTAGTGCAG”, the binding signal is 17400 fluorescence intensity (a.u.).
With “GTTTTAAAATGGTTGACACCGTTGACTTTTTAGCACGTGTCGGAGTCACCTAGTGCAG”, the binding signal was 30100 fluorescence intensity (a.u.).
Regarding “CACCTTCTTTTTCTCTCTCTCTCTCTCTCTCTTTCTCATCCGGAGTCACCTAGTGCAG”, the binding signal is 10300 fluorescence intensity (a.u.).
For the sequence “TTTGTGTGTCTTGTTTATATGTGCACATATCTTGTCTTGTCGGAGTCACCTAGTGCAG”, the binding signal is 8370 fluorescence intensity (a.u.).
Regarding “TACTATACCACTTACTACTAAGTATTCTGCGCACAAACAGCGGAGTCACCTAGTGCAG”, the binding signal was 10800 fluorescence intensity (a.u.).
“CTACCCTATGCTATGAGACCGCTCTTATTCCGGGGTTTAACGGAGTCACCTAGTGCAG”: the binding signal is 9760 fluorescence intensity (a.u.).
The same measure for “CACCACCGTGCACTTCACAATTCACACTACTCCTTCAGATCGGAGTCACCTAGTGCAG”: 8340 fluorescence intensity (a.u.); for “GTTCATTTTCATGTTATTTTTCATGTAACTACATTATTATCGGAGTCACCTAGTGCAG”: 8990 fluorescence intensity (a.u.).
The same measure for “ATACTCGAGATGGGCGCTTGGTACTTGCATGTTTCCATTCCGGAGTCACCTAGTGCAG”: 8680 fluorescence intensity (a.u.).
In the case of “CTGGGTGGGGAATTGGTTTAGTGAAGGATTAGTTGCTGATCGGAGTCACCTAGTGCAG”, the binding signal was 9770 fluorescence intensity (a.u.).
The same measure for “CTGTTCCGCCACCTACCACCGAGCCGTTGTCTCCCATGACCGGAGTCACCTAGTGCAG”: 10100 fluorescence intensity (a.u.).
